This is one part of a sample in which hits are shown more often than they occur.
RmlCD inh mix: inhibitors of RmlC and RmlD coupled enzymes | RmlC/RmlD coupled enzyme inhibition, 384-well mixture HTS | inhibition, % at 5.5 µM | 0.39% of 110,000 active; in the data active = inhibition above about 30%, passing the limit was not always enough
HIV RNase H inh-1: inhibitors of HIV-1 reverse transcriptase RNase H. P04585. RT-RNase H RNA/DNA duplex cleavage, fluorescence. inhibition, % at 10 µM. 1.9% of 65,000 active. AID 565; in the data active = inhibition above about 50%
HIV RNase H inh-2: confirmation of HIV-1 reverse transcriptase RNase H inhibitors; Recombinant RT RNase H, fluorescent RNA/DNA duplex cleavage; shares compounds with HIV RNase H inh-1; 39% of 1,000 active; inhibition, % at 10 µM; in the data active = inhibition above about 48%
Active calls of the source: *; ? = inconclusive; nt = no result given.

SMILES | RmlCD inh mix | HIV RNase H inh-1 | HIV RNase H inh-2
CCOC(=O)c1cc2c(=O)n3ccccc3nc2n(CCCOC)c1=NC(=O)C(C)(C)C | 21.6 | -0.5 | nt
CC(C)(C)C(=O)c1cn(CC(=O)NCc2ccc3c(c2)OCO3)c2ccccc12 | 3.7 | nt | nt
Cc1ccc(-n2c(SCC(=O)NCC3CCCO3)nnc2-c2ccoc2C)cc1 (stereo not drawn) | -18.8 | 83.7* | 34.3
N#Cc1c(-c2ccccc2)cc(-c2ccco2)c(C#N)c1N | nt | 46.4 | nt
COCCn1c(C)cc(C(=O)CSc2nc3ccccc3c(=O)[nH]2)c1C | -7.3 | -61.7 | nt
Cc1c(NC(=O)Nc2cccc(Cl)c2)c(=O)n(-c2ccccc2)n1C | 12.8 | -9.3 | nt
OCCn1c(CSc2nnc(-c3ccco3)n2-c2ccccc2)nc2ccc(Cl)cc21 | -2.5 | 79.6* | 1.1
CC(C)c1nnc(NC(=O)c2c(O)c3cccc4c3n(c2=O)CCC4)s1 | nt | 77.2* | 73.0*
Cn1c(SCC(=O)NCc2ccco2)nc2ccccc2c1=O | 5.1 | -25.2 | nt
CCc1nnc2sc(-c3ccc(NC(=O)c4ccc5c(c4)OCCO5)cc3)nn12 | -16.3 | 4.4 | nt
CSc1nc(NCCOCCO)c2sc3nc(-c4ccco4)c4c(c3c2n1)CCC4 | 18.5 | 70.0* | 42.1
Cc1cccc(NC(=O)CSc2nnc(-c3ccc(S(=O)(=O)N4CCCC4)cc3)o2)c1 | -5.2 | 3.4 | nt
COc1ccc(CCCc2nnc(SCC(=O)Nc3ccc(C)c(C)c3)o2)cc1 | -5.5 | nt | nt
CC(=O)NC1=NN(C(C)=O)C(C)(c2cccs2)S1 (stereo not drawn) | 22.7 | nt | nt
c1ccc(Cc2nnc3sc(-c4ccncc4)nn23)cc1 | 5.5 | 92.5* | 66.1*
COc1ccc(C(=O)Nn2cnnc2)cc1 | 2.4 | nt | nt
CCOc1ccccc1N1CCN(c2nc3ccccc3nc2C(C#N)C(=O)OC)CC1 (stereo not drawn) | 8.1 | 5.7 | nt
COC(=O)c1ccc2c(c1)N(Cc1nc(-c3ccc(Cl)cc3)oc1C)C(=O)C1CCCN21 (stereo not drawn) | nt | 77.8* | 96.0*
OCC[C@@H]1C[C@H](O)[C@@H](O)[C@]2(CCCO2)O1 | -9.5 | nt | nt
COC(=O)CSc1ncnc2c1sc1nc(-c3ccco3)c3c(c12)CC(C)(C)OC3 | nt | 60.5* | 43.4
CCCc1nnc(NC(=O)Cn2c(=O)sc3ccccc32)s1 | -6.7 | 76.5* | 17.8
O=C(N[C@@H](Cc1ccccc1)C(=O)O)c1cccnc1 | -8.4 | 2.3 | nt
CCOC(=O)Cc1csc(SCn2nnc3ccccc3c2=O)n1 | 12.0 | -35.6 | nt
CCOC(=O)N1CCc2c(sc3c2C(=O)NC(c2ccc(-c4ccc(Cl)cc4)o2)N3)C1 (stereo not drawn) | nt | 73.5* | 97.1*
O=C(NCc1cn2ccccc2n1)c1ccc2c(c1)OCO2 | -12.5 | nt | nt
SMILES | RmlCD inh mix | HIV RNase H inh-1 | HIV RNase H inh-2
O=C(Nc1sc2c(c1C(=O)O)CCC2)c1cccs1 | nt | -1.0 | nt
Cc1ccc2nc(NC(=O)CSc3nc4c(c(=O)n3C)SC(C)C4)sc2c1 (stereo not drawn) | 10.2 | 79.0* | 42.3
Cc1c(-c2ccccc2)sc(N)c1C(=O)N1CCOCC1 | -8.6 | 84.7* | 25.1
COC(=O)c1ccc2c(c1)NC(=O)C(N1CCCCC1)S2 (stereo not drawn) | -25.4 | 3.6 | nt
O=C(O)c1cc(O)c2c(c1)C(=O)c1cccc(O)c1C2=O | 10.3 | 38.5 | nt
N#Cc1c(C(F)(F)F)cc(-c2ccc(Cl)cc2)[nH]c1=O | 9.7 | nt | nt
CCn1cc(C(=O)NCc2ccco2)c(=O)c2cc(S(=O)(=O)N3CCc4ccccc4C3)ccc21 | -0.4 | 65.1* | 63.1*
N#Cc1cc2c([nH]c1=S)CCCCCC2 | 21.1 | 80.7* | 45.5
CCOc1ccccc1NC(=O)c1nc[nH]c1C(=O)Nc1ccccc1OCC | 26.0 | 84.3* | ?
CC(C)Oc1ccc(C2CC(=O)NC3=C2C(=O)CCC3)cc1 (stereo not drawn) | -8.7 | -8.2 | nt
C=C(C)Cn1c(CCNC(=O)C(C)(C)C)nc2ccccc21 | -14.5 | -2.4 | nt
CCC(Sc1ccc(Cl)cc1)C(=O)Nc1nnc(-c2cccc([N+](=O)[O-])c2)s1 (stereo not drawn) | 9.3 | nt | nt
O=C(Nc1ccccc1)NC1(C(=O)NCc2ccco2)CCCCC1 | -9.9 | -20.2 | nt
COc1ccc(Cl)cc1NC(=O)C(=O)NC1CCCCCC1 | 0.3 | nt | nt
N#Cc1c(N)sc(=S)c2c1CCCCC2 | -10.1 | 57.9* | 9.1
OCCN(CCO)c1ncnc2c1sc1nc(N3CCOCC3)c3c(c12)CCCC3 | 6.3 | -44.0 | nt
CCN(CC)Cc1c(O)ccc2c(-c3ccccc3)cc(=O)oc12 | -8.4 | -6.4 | nt
COCCCN=C(c1ccco1)n1c(=S)nc(-c2ccco2)n(CCCOC)c1=S | 4.3 | 63.5* | 3.1
O=c1c(-c2ccc3c(c2)OCCO3)coc2c(CN3CCOCC3)c(O)ccc12 | 13.1 | -5.0 | nt
O=C1NCCCC2c3cc(O)c4ccccc4c3OC12N1CCCCC1 (stereo not drawn) | 7.7 | 51.6* | 14.8
CCN(CC)C(=O)Nc1cnc2ccccc2c1 | 4.9 | -4.8 | nt
O=C(O)c1ccc(NS(=O)(=O)c2ccc(Cl)c(Cl)c2)cc1O | -2.0 | 6.6 | nt
O=C(O)c1ccc(Cl)c2c1C1C=CCC1C(c1ccccn1)N2 (stereo not drawn) | 8.6 | 83.3* | -1.6

Screening results deposited in PubChem by several laboratories.
